Screens as filed in PubChem.
The list is not random: actives were taken first. Their share in the collection is about 6.3%.
tim10-1 inh: inhibits growth of tim10-1 mutant yeast | S. cerevisiae tim10-1 ts strain growth, BacTiter-Glo, 24 h | inhibition, % at 20 µM | 2.2% of 330,000 active;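 active = inhibition of at least 40%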;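 also: mutant grown at 25 °C; 0% = DMSO wells with yeast and 100% = wells holding no yeast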
tim23-1 inh: growth inhibitors of tim23-1 mutant yeast. inhibition, % at 20 µM. S. cerevisiae tim23-1 growth, BacTiter-Glo luminescence, 24 h. 1.3% of 330,000 active;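 active = growth inhibition of the mutant yeast at or above 50%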;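 also: temperature-sensitive mutant grown at 25 °C; plate controls were DMSO-treated mutant yeast for no effect and medium wells lacking yeast for full effect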
TIM10 inh: inhibits growth of TIM10 yeast strain. S. cerevisiae TIM10 strain growth, BacTiter-Glo luminescence, 24 h. 1.4% of 330,000 active. inhibition, % at 10 µM;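 active = inhibition of 40% or more at the single tested concentration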;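 also: wild-type TIM10 isogenic control strain grown at permissive 25 °C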
Mdm2-MdmX inh: inhibitors of human Mdm2/MdmX interaction. SaOS-2 split-luciferase Mdm2/MdmX complementation, luminescence. inhibition, % at 8 µM. 3% of 330,000 active. AID 485346;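 active = inhibition of at least 50% at 8 µM in the primary screen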
MPTP inh: inhibitors of mitochondrial permeability transition pore; isolated mouse mitochondria, Ca2+ swelling absorbance, 30 min; inhibition, % at 10 µM; 1.4% of 360,000 active;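 active = inhibition of 50% or more, scaled per plate between neutral and stimulator controls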;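 also: 0% = DMSO wells given calcium and 100% = 1 mM EGTA wells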
tim10-1 conf: tim10-1 yeast growth inhibition, confirmed. shares compounds with tim10-1 inh. S. cerevisiae tim10-1 ts strain growth, BacTiter-Glo, 24 h. inhibition, % at 20 µM. 56% of 7,400 active. AID 463213;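 active = inhibition of yeast growth at or above a set limit in either of two repeat tests at 20 µM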;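 also: tim10-1 mutant grown at permissive 25 °C to find synthetic lethal compounds; 0% = DMSO yeast wells and 100% = medium wells without yeast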
An asterisk follows results filed as active; · = no result given; ! = a repeat was not active.

SMILES	tim10-1 inh	tim23-1 inh	TIM10 inh	Mdm2-MdmX inh	MPTP inh	tim10-1 conf
COc1ccccc1C1CCN(C(=O)c2ccc(C(C)(C)C)cc2)CC1	40.8*	42.3	27.5	28.2	1.5	33.3*
Cc1cc(Nc2nc3ccccc3[nH]c2=O)n(-c2ccccc2)n1	29.9	11.7	36.7	39.5	2.0	·
COc1ccc(CN2C(=O)C(CC(=O)NCc3cccc4ccccc34)CC(C(=O)N(C(C)C)C(C)C)=C2C)cc1 (stereo unspecified)	·	·	·	·	-1.0	·
O=C(CN1CCC(C(=O)c2ccc(Cl)cc2)CC1)Nc1ccc2c(c1)OCCO2	44.1*	35.1	14.6	1.9	-1.1	25.0
C[C@H](CO)N1C[C@H](C)[C@@H](CN(C)S(=O)(=O)c2ccccc2F)OCc2cnnn2CCCC1=O	·	·	·	·	0.3	·
CCOc1ccc(-c2n[nH]c(C)c2Oc2ccc(OC)cc2)c(O)c1	44.0*	41.0	34.4	3.1	5.7	47.3*
CCOC(=O)c1c(CC(C)C)csc1NC(=O)c1ccccc1C(=O)O	15.1	26.5	13.7	11.7	2.1	·
CCc1cc2cc(C)ccc2nc1SCC(=O)NNC(=O)c1ccco1	8.6	11.6	-17.4	-0.9	1.0	·
COC(=O)C1(Cc2cc(-c3ccccc3)no2)CCN(C(=O)OC(C)(C)C)CC1	43.2*	29.2	20.8	-1.4	0.2	34.4*
COC(C/C=C/C(=O)COCc1ccccc1)OC	46.1*	41.5	33.7	5.8	0.7	41.0*
Cc1cc(=O)n2c3c(sc2n1)C(=O)N(Cc1ccccc1)C3=O	40.3*	29.0	20.9	15.5	·	33.8*
OC(Cc1ccccc1)c1ncc(-c2ccc3ccccc3c2)[nH]1 (stereo unspecified)	·	·	·	·	3.4	·
CCC(=O)Oc1ccc(-c2nc(-c3cccnc3)no2)cc1	46.7*	44.0	37.6	-28.9	10.8	46.0*
COc1ccc(S(=O)(=O)N=C2C=C(C)C(=O)C(C)=C2)cc1	17.5	17.8	7.1	-7.0	2.7	·
Cc1cc(Nc2ccccc2C(=O)O)nc2nc3ccccc3c(=O)n12	-2.9	3.4	7.3	-0.8	-1.3	·
O=C(COC(=O)c1ccc(-c2ccc([N+](=O)[O-])cc2)o1)NC(=O)NC1CCCCC1	41.6*	35.1	1.3	31.8	2.2	18.6
CCOC(=O)c1ccc(NC(=O)c2sc3nc4n(c(=O)c3c2C)CCC4)cc1	47.9*	24.7	13.2	25.7	0.7	28.0
Cc1ccccc1C(=O)O/N=C(\c1ccccc1)c1ccccn1	16.8	37.6	0.5	15.8	-0.4	·
COCCN1C(=O)CCC1(C)C(=O)Nc1ccc2ccccc2c1 (stereo unspecified)	·	·	·	·	-0.2	·
Nc1nc(N=Nc2ccc(O)cc2)cc(=O)[nH]1	·	·	·	·	6.1	·
COc1cc(C(C)=O)ccc1OCC(=O)N1CCCC1c1ccc2c(c1)OCCCO2 (stereo unspecified)	·	·	·	·	0.8	·
CCCCOc1ccc(CSc2nnc(C)n2N)cc1[N+](=O)[O-]	19.2	2.4	12.5	8.7	0.8	·
Cc1ccc(N=C2C(=O)Nc3ccc(C)c(Br)c32)cc1	41.4*	32.5	15.8	-16.7	-0.3	29.9*
N#CCc1nn2c(-c3ccccc3)ccnc2c1C#N	43.0*	29.5	9.6	7.0	-1.8	27.5
O=C(NC1CCCc2ccccc21)C1CCN(S(=O)(=O)c2ccccc2)CC1 (stereo unspecified)	40.1*	23.4	26.9	9.1	0.5	23.9
SMILES	tim10-1 inh	tim23-1 inh	TIM10 inh	Mdm2-MdmX inh	MPTP inh	tim10-1 conf
Cn1ccc2c(-c3ccc(C(=O)O)cc3)cc3c(c21)C1CCC3O1 (stereo unspecified)	·	·	·	·	-2.4	·
CCCCCCN1C[C@H](n2cc(COC(=O)c3ccccc3)nn2)[C@@H](O)C[C@@H]1c1ccc(C)cc1	·	·	·	·	-1.5	·
COc1ccc(-n2c(Cc3cccn3C)nnc2SCC(=O)Nc2ccc(Cl)cc2)cc1	41.8*	45.8	18.7	7.0	0.7	14.3
CN(Cc1cnn(-c2ccc(F)cc2)c1)C(=O)[C@H]1O[C@@H](n2cnc3c(N)ncnc32)[C@H](O)[C@@H]1O	·	·	·	·	-0.8	·
CC(NC(=O)COC(=O)c1ccc2c(=O)n3c(nc2c1)CCCCC3)c1ccc(F)cc1 (stereo unspecified)	·	·	·	·	-1.4	·
Cc1c(NC(=O)/C(C#N)=C/c2ccc(-c3ccc(Cl)cc3)o2)c(=O)n(-c2ccccc2)n1C	41.6*	31.6	33.6	9.7	3.5	29.8*
OC(c1cc(F)cc(Cl)c1)c1ncc(-c2ccc3ccccc3c2)[nH]1 (stereo unspecified)	·	·	·	·	13.4	·
S=C(NCCN1CCOCC1)N/N=C/c1cccs1	-2.0	-2.8	12.1	-17.6	-1.1	·
COc1ccc(Sc2cnn(-c3ccccc3)c(=O)c2Cl)cc1	47.8*	45.3	28.1	24.6	3.3	45.5*
COc1ccccc1Nc1nc(Cl)c(C=O)s1	36.7	38.7	36.0	-2.9	1.6	·
O=C(Cc1cccs1)N1CCN=C1SCc1ccccc1Cl	40.1*	22.3	6.3	12.1	-3.9	33.6*
COc1ccc(C(CCNCc2ccccc2)c2ccc(F)cc2)cc1 (stereo unspecified)	45.5*	18.7	9.1	45.7	2.0	20.4
COc1ccccc1C(=O)Nc1ccc2c(c1)OCCO2	12.2	13.4	9.9	-47.3	1.2	·
CCn1c(-c2ccccc2)c(C(=O)CC#N)c2ccccc21	42.2*	31.6	25.4	10.2	-1.1	30.0*
CC(C)(C)S(=O)N1Cc2cc(CO)cc(-c3ccccc3)c2[C@@H]1CCO (stereo partly specified)	·	·	·	·	0.0	·
O=C(Nc1nc2ccccc2[nH]1)c1ccc([N+](=O)[O-])cc1	3.0	-2.2	16.2	-48.5	-0.4	·
CCOC(=O)C(Sc1cc(-c2ccccc2)nc2ncnn12)C(C)=O (stereo unspecified)	41.0*	14.5	10.6	11.3	2.0	29.6*
O=C(NCCc1ccccc1)c1ccc(-c2ccccc2C(F)(F)F)o1	22.0	24.9	-0.2	-20.6	·	·
Cc1ccc(CN(Cc2ccco2)C(=S)Nc2ccccc2C)cc1	42.2*	10.4	10.1	-13.9	-0.6	26.0
O=C(Nc1ncc([N+](=O)[O-])s1)c1cccs1	42.8*!	31.7	21.5	-55.2	8.5	38.0*
Cc1cccc(N2CCN(C(=O)C3CCN(S(=O)(=O)c4cccc5nsnc45)CC3)CC2C)c1 (stereo unspecified)	40.3*	3.6	10.4	-6.1	0.1	17.0
COC(=O)c1ccc(CSc2ncnc3sc(C)c(C)c23)o1	45.7*	10.8	29.1	-9.7	1.3	37.0*
Cc1nc(NCc2ccccn2)c2c3c(sc2n1)CCCC3	41.0*	38.9	15.8	-4.0	-1.0	40.9*
CCCc1nc([N+](=O)[O-])c(S(=O)(=O)c2ccccc2)n1CC(C)C	50.5*	31.6	20.7	37.9	-1.4	26.1
Cc1cccc(/C=C2\Sc3ccc(C(=O)N4CCCCC4)cc3N(C)C2=O)c1	45.4*	33.4	0.3	45.3	-0.7	-2.1
O=c1[nH]c(NCCO)nc2c1C1(CCCCC1)Cc1ccccc1-2	38.6	33.9	17.6	-4.0	2.4	·
c1ccc(-c2nnc3ccc(N4CCC5(CC4)OCCO5)nn23)cc1	43.1*	26.6	17.2	-2.0	-3.9	22.6
